# Assay: binders from COS7 lysate, DM2A8 probe, primary screen, torsin A project, cell lysate, small-molecule microarray, fluorescence 635/667 (AID 1065)
# Settings: higher = more signal, COS7 lysate expressing mutant human TOR1A
row,SMILES,composite z-score
1,COCCOC(=O)N1C(=O)[C@@]2(c3cc(C#CC4(O)CCCCCC4)ccc31)[C@H](C(=O)NC[C@H](O)c1ccccc1)[C@H]1C(=O)O[C@H](c3ccccc3)[C@H](c3ccccc3)N1[C@@H]2c1ccc(OCCO)cc1,-0.166
2,COc1cccc(C)c1NC(=O)O[C@H]1[C@H](OC(=O)Nc2ccccc2)[C@H](OC(=O)Nc2ccccc2)[C@@H](OC)O[C@@H]1CO,0.559
3,COC(=O)[C@@]1(Cc2ccccc2)[C@H]2c3cc(C(=O)N4CCCC4)n(Cc4ccccc4)c3C[C@H]2CN1C(=O)c1ccccc1,-0.463
4,COc1cc2c(cc1OC)CN(C(=O)[C@@H]1[C@H]3C(=O)O[C@H](c4ccccc4)[C@H](c4ccccc4)N3[C@H](c3ccc(OCCO)cc3)[C@@]13C(=O)Nc1ccc(C#CCCO)cc13)CC2,0.718
5,COc1ccc([Si](C)(C)[C@@H]2[C@@H](CC(=O)N(CCO)Cc3ccccc3)O[C@]3(C(=O)N(C)c4c(Br)cc(C)cc43)[C@H]2C)cc1,-0.0018
6,COC(=O)[C@@]1(Cc2ccccc2)[C@H]2c3cc(C(=O)N4CCCC4)n(Cc4ccc(OC(F)(F)F)cc4)c3C[C@H]2CN1C(=O)c1ccccc1,-0.277

# From PubChem BioAssay
